Active and inactive are the calls of the source. How the source made its calls: active means hit-call score of the fitted dose curve at least 0.9, where 1 is the maximum; inactive means score below 0.9.
Read-out: Insulin Like Growth Factor 1 (IGF1), IGF1 (gene 3479)
Test: LTEA_HepaRG_IGF1: Life Technologies and Expression Analysis (LTEA) Assay for Insulin Like Growth Factor 1 (IGF1) using HepaRG (AID 2283506)
Conditions: mRNA level, 48 h; actives raise or lower the signal
Method: LTEA_HepaRG is a cell based, multiplexed-readout assay that uses HepaRG, a human liver cell line, with measurements taken at 48 hours after chemical dosing on a 96-well plate.LTEA_HepaRG_IGF1 is one of 102 assay component(s) measured in the LTEA HepaRG cell culture assay. It is a marker of Cell proliferation, survival, death.Data from the assay component LTEA_HepaRG_IGF1 was analyzed into 1 endpoint. This assay endpoint, LTEA_HepaRG_IGF1, was analyzed with bidirectional fitting relative to DMSO as the negative control and baseline of activity. Using a type of inducible reporter, measures of mRNA induction for gain or loss-of-signal activity can be used to understand regulation of transcription factor activity. To generalize the intended target to other relatable targets, this assay endpoint is annotated to the growth factor intended target family, where the subfamily is insulin-like.
A total of 1060 chemcials from the ToxCast library were tested in eight-point concentration-response experiments. Cell culture and cytotoxicity assays were conducted at Thermo Fisher Scientific's Custom Services facility (Madison, WI). A single lot of human HepaRG cells (Thermo Fisher Scientific, Frederick, MD) was used for the cell culture experiments. 96-well format collagen type I coated plates of human HepaRG cells were prepared using established methods. Briefly, cryopreserved HepaRG cells were thawed, plated at a density of approximately 100,000 cells/well in HepaRG Thaw, Plate, and General Purpose media (HPRG770, Thermo Fisher Scientific), and incubated for 48 hours. 0.5% DMSO was selected as vehicle control to balance the requisite need of DMSO in HepaRG cultures to maintain differentiation (for example, baseline metabolism, proportions of hepatocytes vs. cholangiocytes), while enabling further hepatic receptor pathway activation (for example, PXR and CAR) in response to chemical exposure. 48 hours after plating, the culture medium was replaced with HepaRG Serum-Free Incudtion Media. Cells were exposed to each test chemical in duplicate and maintained in CO2 incubators for another 48 hours. Chemical plates were thawed to room temperature and 200x concentrations of treatment groups were prepared. 8-point conentration-reponse curves were made with the highest exposure at 100 uM, followed by half-log dilutions, all in 0.5% DMSO. Each test plate contained variouse controls, induction positive controls (1mM phenobarbital), cytotoxicity positive controls ([…] aflatoxin B1), vehicle controls (0.5% DMSO), and total lysis controls (0.5% DMSO). Cell morphology images were taken using an Essen IncuCyte FLR automated microscope, with six 96-well plates imaged in about 24 minutes. Images were captured and exported and JPEG files. Spent culture media was transfered to black-well plates for the LDH assay, and remaining media was sorted at -80 C for later use. Cells were treated with RLT buffer and frozen until shipped for gene expression analysis. Total RNA was isolated from the cell suspension in 75 uL of Buffer RLT (Qiagen, Germantown, MD 20874) by Quintiles/Expression Analysis (Durham, NC) using a custom isolation procedure. Total RNA from each plate well was transferred to a preamplification plate. Fluidigm's 96.96 Dynamic ArrayTM (Fluidigm, Amsterdam, the Netherlands) technology was used for gene expression analyses by quantitative reverse transcription polymerase chain reaction (qRT-PCR, performed by Quintiles/Expression Analysis, Durham, NC)89. Standard TaqManTM Assays (Applied Biosystems/ThermoFisher Scientific, Foster City, CA) were used to assess the expression of 93 genes selected based on their selectivity and sensitivity to important hepatic receptors known to be modulated by environmental chemicals; importance in human hepatocyte functionality; and hepatotoxicity. […]

| SMILES | outcome | AC50 |
| --- | --- | --- |
| C1CC2OC2CC1C1CO1 (stereo not given) | inactive |  |
| COc1ccc(O)c(C(C)(C)C)c1 | inactive |  |
| CCOCCOC(C)=O | inactive |  |
| O=NN(c1ccccc1)c1ccccc1 | inactive |  |
| Clc1ccc(Cl)cc1 | inactive |  |
| C=CC(N)=O | inactive |  |
| c1cc2ccc3cccc4ccc(c1)c2c34 | inactive |  |
| CC(C)(O)C(=O)Nc1ccc([N+](=O)[O-])c(C(F)(F)F)c1 |  | 0.0443 µM (active) |
| CCOC(=O)C(O)(c1ccc(Cl)cc1)c1ccc(Cl)cc1 | inactive |  |
| CCOP(=S)(OCC)SCSC(C)(C)C | inactive |  |
| CO/C=C(/C(=O)OC)c1ccccc1COc1cccc(C(F)(F)F)n1 |  | 5.31 µM (active) |
| Oc1ccc(C(c2ccc(O)cc2)(C(F)(F)F)C(F)(F)F)cc1 | inactive |  |
| CC1=C2C[C@H]3[C@@H](CC=C4C[C@@H](O)CC[C@@]43C)[C@@H]2CC[C@]12O[C@@H]1C[C@H](C)CN[C@H]1[C@H]2C | inactive |  |
| ClC1=C(Cl)[C@]2(Cl)[C@@H]3[C@@H]4C[C@@H]([C@H]5O[C@@H]45)[C@@H]3[C@@]1(Cl)C2(Cl)Cl |  | 9.92 µM (active) |
| CCC(=O)O[C@H]1CC[C@H]2[C@@H]3CCC4=CC(=O)CC[C@]4(C)[C@H]3CC[C@]12C | inactive |  |
| O=S(=O)(O)C(F)(F)C(F)(F)C(F)(F)C(F)(F)F | inactive |  |
| Cc1cccc(C)c1N | inactive |  |
| CCCCCCCCOC(=O)c1ccccc1C(=O)OCCCCCCCC | inactive |  |
| Nc1ccc(-c2ccc(N)cc2)cc1 | inactive |  |
| CCC(C)c1cc([N+](=O)[O-])cc([N+](=O)[O-])c1O (stereo not given) |  | 1.24 µM (active) |

| SMILES | outcome | AC50 |
| --- | --- | --- |
| CC(c1ccc(O)cc1)(c1ccc(O)cc1)c1ccc(O)cc1 |  | 92 µM (active) |
| Cc1ccccc1CO[C@@H]1C[C@@]2(C(C)C)CC[C@]1(C)O2 | inactive |  |
| O=C(NC(=O)c1c(F)cccc1F)Nc1cc(Cl)c(OC(F)(F)C(F)F)c(Cl)c1 | inactive |  |
| ClC1=C(Cl)[C@]2(Cl)[C@@H]3[C@@H](Cl)[C@H]4O[C@H]4[C@@H]3C1(Cl)C2(Cl)Cl |  | 5.01 µM (active) |
| CCNc1nc(NC(C)C)nc(SC)n1 |  | 33.2 µM (active) |
| Oc1c(Cl)c(Cl)c(Cl)c(Cl)c1Cl |  | 6.52 µM (active) |
| CCCCCCCCCc1ccc(O)cc1 | inactive |  |
| CCCCCCCCCC[N+](C)(C)CCCCCCCCCC |  | 67.7 µM (active) |
| Cc1cc(O)ccc1Cl | inactive |  |
| O=C(NC(=O)c1cc(F)c(F)cc1Cl)Nc1cc(F)ccc1N1CCC(C(=O)O)CC1 | inactive |  |
| CC(C)(c1ccccc1)c1ccc(O)cc1 | inactive |  |
| O=C(O)C(F)(F)C(F)(F)C(F)(F)C(F)(F)C(F)(F)C(F)(F)C(F)(F)C(F)(F)C(F)(F)F |  | 31.2 µM (active) |
| Cc1ccccc1O | inactive |  |
| Cc1cccc([N+](=O)[O-])c1 | inactive |  |
| CCC(C)(c1ccc(O)cc1)c1ccc(O)cc1 | inactive |  |
| Cc1ccc(O)c(C)c1 | inactive |  |
| Clc1ccc(C(c2ccccc2Cl)C(Cl)(Cl)Cl)cc1 (stereo not given) |  | 31.3 µM (active) |
| CC(C)C(=O)OCC(C)(C)C(OC(=O)C(C)C)C(C)C (stereo not given) | inactive |  |
| CC#Cc1cc(C)nc(Nc2ccccc2)n1 |  | 33.1 µM (active) |
| Oc1ccc(Cl)cc1Cl | inactive |  |
